Where “and” joins values, the source holds several entries; their conditions need not be identical. Identical values can stand only once. Screen size: about 16,000 compounds; about 160 (1%) were called active. About 8% were inconclusive and are not listed. The call rests on the fitted dose curve; in most records, active means well fitted activation curve with a large enough effect; inconclusive means small, poorly fitted or top-dose-only effect; inactive means no such curve, though single readings can be large or run the other way. The entries come from a sample that favours actives as a whole.
Biological target: Rap guanine nucleotide exchange factor 3 (Homo sapiens) (UniProt O95398)
Sequence (O95398 whole entry, looked up): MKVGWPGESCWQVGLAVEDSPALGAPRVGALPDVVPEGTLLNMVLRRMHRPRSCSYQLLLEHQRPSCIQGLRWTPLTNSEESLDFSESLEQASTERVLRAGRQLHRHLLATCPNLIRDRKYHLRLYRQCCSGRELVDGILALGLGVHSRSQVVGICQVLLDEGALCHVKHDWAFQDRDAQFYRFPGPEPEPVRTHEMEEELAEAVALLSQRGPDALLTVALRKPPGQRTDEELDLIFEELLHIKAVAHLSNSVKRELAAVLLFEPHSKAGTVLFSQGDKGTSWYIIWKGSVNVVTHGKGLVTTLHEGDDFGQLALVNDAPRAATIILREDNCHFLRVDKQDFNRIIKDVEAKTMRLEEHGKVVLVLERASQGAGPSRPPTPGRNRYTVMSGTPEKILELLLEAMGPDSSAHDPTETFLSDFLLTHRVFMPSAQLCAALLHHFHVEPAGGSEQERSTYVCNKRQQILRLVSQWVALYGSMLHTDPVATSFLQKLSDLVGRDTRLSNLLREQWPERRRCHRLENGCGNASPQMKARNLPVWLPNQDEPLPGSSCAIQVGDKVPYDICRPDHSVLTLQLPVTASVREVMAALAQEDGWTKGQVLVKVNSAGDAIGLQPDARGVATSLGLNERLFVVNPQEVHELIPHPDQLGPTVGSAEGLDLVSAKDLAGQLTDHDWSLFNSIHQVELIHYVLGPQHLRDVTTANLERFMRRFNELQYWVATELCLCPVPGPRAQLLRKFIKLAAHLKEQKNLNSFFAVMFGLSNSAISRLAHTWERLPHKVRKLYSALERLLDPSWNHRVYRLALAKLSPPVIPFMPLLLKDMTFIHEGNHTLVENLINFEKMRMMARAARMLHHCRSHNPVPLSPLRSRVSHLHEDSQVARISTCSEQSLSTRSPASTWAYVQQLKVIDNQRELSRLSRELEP
Test: Validation qHTS for agonist of cAMP-regulated guanine nucleotide exchange factor 3 (EPAC1); further: nearly all actives have a fitted effect of over 70% in size
Settings: EPAC1 Rap1b BODIPY-GDP exchange, fluorescence; max response: stronger effect = higher value, percent of cAMP control response
From the text: Assay Provider (PI): Xiaodong Cheng Ph.D.
The University of Texas Medical Branch, […], TX
In multi-cellular eukaryotic organisms, the effects of cAMP are transduced by two ubiquitously-expressed intracellular cAMP receptors, the classic protein kinase A/cAMP-dependent protein kinase (PKA/cAPK) and the more recently discovered exchange protein directly activated by cAMP/cAMP-regulated guanine nucleotide exchange factor (EPAC/cAMP-GEF). Both PKA and EPAC are ubiquitously expressed in all tissues, and an increase in intracellular cAMP levels will lead to the activation of both PKA and EPAC. Therefore, careful dissections of the individual role and relative contribution of EPAC and PKA within the overall cAMP signaling in various model systems are critical for further elucidating the mechanism of cAMP signaling. To date no EPAC-specific antagonists and agonist, as well as isoform-specific agonists have been reported, and developing EPAC-specific pharmacological probes to determine the physiological functions that EPAC play in the overall cAMP-mediated signaling remains a major challenge within the research field. Furthermore, identified regulators of EPAC may lead to new mechanism-based therapeutic strategies specifically targeting the EPAC / cAMP-signaling components as EPAC has been implicated to play important roles in major human pathological conditions such as diabetes, heart disease, and cancer.
This qHTS will be used to screen the Molecular Libraries Small Molecule Repository (MLSMR) as a concentration-titration series using the NCGC unique quantitative screening (qHTS) platform to find activators for EPAC1. In addition, this assay will also be used as a counterscreen for the EPAC2 qHTS. This fluorescent based assay is developed and validated for EPAC1 that measures exchange using EPAC effector Rap1 complex with BODIPY-GDP, a GDP analog with a tethered fluorophores. Activators are identified by monitoring the change in fluorescence signal as the exchanged free BODIPY-GDP has a reduced fluorescence compared to Rap1-bound BODIPY-GDP. Increase in signal (activation) is the desired outcome for the EPAC1 agonist while no activity in this assay is desired for the EPAC2 agonist counterscreen.
[1] de Rooij, J., Zwartkruis, F. J., Verheijen, M. H., Cool, R. H., Nijman, S. M., Wittinghofer, A., and Bos, J.L. (1998) Nature 396, 474-477.
Briefly, three uL of reagents (100 nM EPAC1, 250 nM RAP1B-BODIPY-GDP, 50 uM GDP) were dispensed into a 1536-well Greiner black solid-bottom medium binding assay plate. Controls and test compounds (23 nL) were transferred to the plate via a Kalypsys pin tool equipped with a 1536-pin array. The plates were centrifuged at 1,000 rpm for 15 seconds followed by 5 minute incubation at room temperature. The assay plates were read at 5 minute intervals for 30 minutes in the ViewLux plate reader using 480nm excitation and 540nm emission filters. The results were normalized to the agonist positive control of 6.5 mM cAMP.
On the % scale 0 is the no-effect control and ±100 the full control effect.

Max response, inactive:
C=C1C(=O)C23C(O)C1CCC2[C@]12COC3(O)C(O)C1C(C)(C)CC[C@H]2O (some centres not stated) -116%, O=C(Nc1cccc(F)c1)N1CC2(CCN(C(=O)c3cnccn3)CC2)C1 7.33%, CCN1CCN(C(=O)N[C@@H](C(=O)N[C@@H]2C(=O)N3[C@@H]2SC(C)(C)[C@H]3C(=O)O)c2ccccc2)C(=O)C1=O 15.9%, O=C(Nc1ccccc1)N[C@H]1C[C@H](C(=O)O)Nc2cc(Cl)cc(Cl)c21 1.49%, O=C(C[n+]1cc(Br)cc2ccccc21)c1ccc(F)cc1 6.56%, O=S1(=O)CCO[C@H]2Cc3ccccc3[C@H]2N1Cc1ccccc1 7.53%, O=c1c(-c2ccc(F)cc2)nc2cnc(N3CCOCC3)nc2n1-c1ccccc1 -86.9%, COc1cc2[nH]c(C)c(CCN3CCN(c4ccccc4)CC3)c2cc1OC 5.71%, COc1ccccc1CNc1ncncc1-c1cccc(NS(C)(=O)=O)c1 -3.54%, C[C@H]1C[C@H]2[C@@H]3CCC4=CC(=O)C=C[C@]4(C)[C@@H]3C(=O)C[C@]2(C)[C@@]1(O)C(=O)CO 0.445%, CS(=O)(=O)N1CCC2(CCN(c3ccncc3)CC2)CC1 -40.6%, COc1ccc(Oc2ncc3nc(-c4ccc(F)cc4)c(=O)n(C)c3n2)cc1 -48.7%, C[C@@H]1CN(Cc2ccc3c(c2)CN(Cc2ccc(Oc4ncccn4)cc2)CCO3)C[C@H](C)O1 -1.6%, CC(Oc1ccccc1)C(=O)N[C@@H]1C(=O)N2[C@@H]1SC(C)(C)[C@@H]2C(=O)O (some centres not stated) -0.674%, CN(Cc1ccco1)c1ncncc1-c1ccoc1 15.3%, Nc1nc(/C(=C/CC(=O)O)C(=O)N[C@@H]2C(=O)N3C(C(=O)O)=CCS[C@H]23)cs1 13.2%, CCN(Cc1ccncc1)C(=O)[C@@H](CO)c1ccccc1 7.04%, CC(C)C1=CC2=CC[C@@H]3[C@](C)(CO)CCC[C@]3(C)C2CC1 (some centres not stated) -8.55%, O=C1NS(=O)(=O)c2ccccc21 -6.7% and 22.2%, COCC(=O)N1CCC2(CCCN(c3ccccc3)C2)CC1 -14.6%, O=c1cnc2cnc(Nc3ccccc3)nc2n1Cc1ccc(F)cc1 -19.3%, COc1ccc(C2CC(=O)c3c(O)cc(OC4OC(COC5OC(C)C(O)C(O)C5O)C(O)C(O)C4O)cc3O2)cc1O (configuration not stated) -7.79%, CN(C)C(=O)[C@@H]1C[C@@H](Sc2nc3ccccc3[nH]2)CN1Cc1ccc(Cl)cc1 0.834%, C=C1CC[C@H](O)CC1=C/C=C1\CCC[C@]2(C)[C@@H]([C@H](C)/C=C/[C@H](C)C(C)C)CC[C@@H]12 -127%, CC1(C)[C@@H]2CC[C@@]1(C)[C@H](OC(=O)CSC#N)C2 -10.5%, COc1cc2c(cc1OC)[C@@H](Cc1cc(OC)c(OC)c(OC)c1)[N+](C)(CCCOC(=O)CC/C=C/CCC(=O)OCCC[N+]1(C)CCc3cc(OC)c(OC)cc3[C@H]1Cc1cc(OC)c(OC)c(OC)c1)CC2 (some centres not stated) -11.5% and 6.58%, O=C(c1cc(C(F)(F)F)cc(C(F)(F)F)c1)N1CCC2(CCCN(Cc3ccncc3)C2)CC1 -115%, O=c1cc(-c2ccc(O)c(O)c2)oc2cccc(O)c12 8.34%, COC(=O)[C@@H]1C[C@H](NC(=O)c2ccccc2C(F)(F)F)CN1Cc1cccc(O)c1 -10.1%, CC(=O)N1CCC2(CCCN(c3ncccn3)C2)CC1 -18.4%, O=C1NC(CC(=O)N2CCC(n3c(C4CCC4)nc4cccnc43)CC2)c2ccccc21 (configuration not stated) 2.72%, N[C@H](C(=O)O)c1ccc(C(=O)O)c(O)c1 -1.36% and -12.7%, COc1ccccc1-c1nc(NCc2cccs2)c2ccccc2n1 -19.8%, CC(C)C(=O)NC(C)c1nnc2n1CCN(Cc1cccc3ncccc13)CC2 (configuration not stated) -0.781%, CCC1CN(CCNC(=O)c2cccnc2C)Cc2cc(OC)ccc2O1 (configuration not stated) 1.97%, C=C1C(=CC=C2CCC[C@@]3(C)[C@@H]2CC[C@H]3[C@H](C)CCCC(C)C)C[C@@H](O)C[C@@H]1O -125%, Cc1noc(C)c1-c1nccc(N2CCOCC2)n1 5.18%, COc1ccc(CN2CCOc3c(cc(-c4ncc(C(F)(F)F)cc4Cl)cc3OCC3CCCO3)C2)c(O)c1 (configuration not stated) -26%, FC(F)(F)c1ccccc1-c1cc(NCc2ccccc2)ncn1 -105%, O=C(c1cc(C(F)(F)F)cc(C(F)(F)F)c1)N1CCC2(CCCN(c3ccccn3)C2)CC1 -45%, COc1ccc(CCNc2ncnc3sc(C(=O)N4CCCC4)c(C)c23)cc1OC -3.63%, COc1cccc(Cn2c(=O)cnc3cncnc32)c1 -1.3%, N#Cc1ccc[n+](CC(=O)c2ccc(F)cc2)c1 3.1%, Cc1cccc(CN2Cc3cccc4c3[C@H](C=CC4)CC2=S)c1 29.3%, CC1CC2C3CCC4=CC(=O)C=C[C@]4(C)[C@@]3(F)[C@@H](O)C[C@]2(C)[C@@]1(O)C(=O)CO (some centres not stated) 3.48%, O=S1(=O)CCOC[C@H](Cc2ccccc2)N1Cc1ccccc1Br 21.5%, CCCc1nc2c(C)cc(-c3nc4ccccc4n3C)cc2n1Cc1ccc(-c2ccccc2C(=O)O)cc1 -43.1%, CCCCCCCCCCCCCCCCO -1.51%, O=C(O)C(O)[C@@](O)(Cc1ccc(O)cc1)C(=O)O (some centres not stated) 6.44%, CCCCCCCC/C=C\CCCCCCCC(=O)OC[C@H](CO)OC(C)=O -42.9%, Oc1ccc2c(c1)OCC1c3cc4c(cc3OC21)OCO4 (configuration not stated) 5.11%, c1ccc2nc(C3=NCCN3)cnc2c1 0.273%

Source: PubChem BioAssay AID1645883 (National Center for Advancing Translational Sciences (NCATS), 2021)
